# Rev-erbA mod – Rev-erb alpha (human) modulation. P20393. Rev-erbα–FITC-DNA binding, fluorescence polarization, 90 min. activity, % at 10 µM. actives 0.79% (n = 370,000);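 active = activity above about 14%, limit read from the data; passing the limit was not always enough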;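 also: 0% = DMSO wells with 35 nM protein and 100% = DMSO wells with 750 nM protein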
# hgDAF12 agonist – activates the H. glycines DAF-12 receptor ligand-binding domain. HEK293 GAL4-hgDAF12 UAS-luciferase reporter, agonist luminescence; normalized to butyrate control. activation, % at 6.8 µM. actives 1.8% (n = 370,000);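 active = activation above a cutoff set at the mean of all screened compounds plus 3 SD, cut at about 10% in these data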;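 also: 0% = DMSO wells and 100% = sodium butyrate wells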
# hcDAF-12 act – H. contortus DAF-12 activation, primary screen | HEK293 hcDAF-12 lit1-tk-luc reporter, luminescence; 0% DMSO, 100% Δ7-dafachronic acid | activation, % at 6.8 µM | actives 1.4% (n = 370,000) | AID 652067;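 active = activation above the mean of all tested compounds plus 3 SD, cut at about 5.5% in these data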;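 also: 100% = response to 3 µM Δ7-dafachronic acid high control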
# ssDAF-12 act – activates DAF-12 receptor from parasite S. stercoralis; activation, % at 6.8 µM; AID 652126; actives 1% (n = 370,000); HEK293 ssDAF-12/GRIP1 lit1-tk-luc reporter, luminescence; % of 3 µM dafachronic acid response;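 active = activation above the mean over all tested compounds plus 3 SD, cut at about 0.9% in these data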;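 also: 0% = DMSO-only wells and 100% = 3 µM delta7-dafachronic acid wells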
# DAX1 inh-1 – NR0B1 (DAX1) inhibition. HEK293 Gal4-DAX1 luciferase reporter, luminescence. inhibition, % at 6.75 µM. actives 0.99% (n = 340,000). AID 504766;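 active = inhibition above the mean over all tested compounds plus 3 SD, cut at about 4.2% in these data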;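 also: 0% = DAX1-transfected cells with DMSO and 100% = empty-vector control cells with DMSO; inhibition shows as a rise in luminescence from relieved DAX1 repression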
# Target sequence (P51843 207-470 limits assumed): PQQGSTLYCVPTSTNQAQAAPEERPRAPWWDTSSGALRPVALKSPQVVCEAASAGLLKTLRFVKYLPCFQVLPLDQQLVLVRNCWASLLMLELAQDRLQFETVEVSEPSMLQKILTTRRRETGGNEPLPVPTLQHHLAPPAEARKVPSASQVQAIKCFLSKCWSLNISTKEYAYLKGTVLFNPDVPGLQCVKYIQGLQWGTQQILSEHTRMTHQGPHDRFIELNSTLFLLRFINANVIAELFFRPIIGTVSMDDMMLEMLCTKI
# DAX1 inh-2 – blocks DAX1 repression of SF-1 activated StAR promoter; HEK293T StAR-luciferase reporter, SF-1/DAX-1 repression relief; inhibition, % at 6.8 µM; actives 1.1% (n = 370,000); AID 652010;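 active = inhibition above the mean over all tested compounds plus 3 SD, cut at about 3.6% in these data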;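 also: 0% = DAX-1 cells with DMSO and 100% = cells lacking DAX-1 with DMSO; higher inhibition means more luminescence from relief of DAX-1 repression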
# An asterisk follows results filed as active; nt = no result shown. In the library only some 4.8% were active in any assay of this set; here they are far more common.
SMILES,Rev-erbA mod,hgDAF12 agonist,hcDAF-12 act,ssDAF-12 act,DAX1 inh-1,DAX1 inh-2
CC1CCN(C(=O)CSc2nnc(-c3ccccc3F)o2)CC1,1,0,0,-1,1,0
COCCNS(=O)(=O)c1ccc2c3c(cccc13)C(=O)N2C,-5,3,-1,-1,0,-1
Nc1nnn(-c2ccccc2)c1-c1ccccc1,-3,-1,2,-2,4.6*,0
O=C(CN1CCOCCOCCOCC1)Nc1ccccc1,-1,4,-3,-2,1,0
CNC(=O)c1cc2cc(Cc3ccccc3Cl)ccc2oc1=O,11,3,1,-1,0,0
O=C(CNc1nnnn1-c1ccccc1)N1CCCC1,0,-2,3,-1,nt,0
O=C(Nc1cccc(F)c1)c1ccc2ncsc2c1,nt,nt,nt,nt,3,nt
Cc1ccccc1C(=O)n1ccc2ccc(-c3ccc4ccn(Cc5ccc(C#N)cc5)c4c3)cc21,20,-1,0,0,nt,-1
CC(=O)Cc1nsc(Nc2ccc(C)cc2)n1,1,12*,5,1,3,4.2*
O=C(NCc1ccc2c(c1)CCO2)Nc1ccccc1,-2,12*,0,-1,3,2
c1ccc2c(c1)Nc1cc3ccccc3cc1O2,2,5,4,0.9*,1,0
O=C(N/N=C/c1ccc(OCc2ccccc2)cc1)c1cccs1,-2,9,2,-1,2,1
Cc1ccc(OCCCCCCN2CCNCC2)c(Br)c1,5,4,5.9*,-1,4.7*,0
CC(C)c1ccc(S(=O)(=O)N2CCC(C(=O)N3CCC3)CC2)cc1,-5,-3,-1,-1,-1,-1
Cc1cccc(Nc2ncnc3c2cnn3C)c1,7,1,-2,-1,-1,0
O=C(Nc1ccc2[nH]ncc2c1)c1ccccc1Cl,2,13*,1,-1,-1,1
Fc1ccccc1CSc1nnc(-c2cccs2)o1,7,11*,3,0,1,3.7*
O=C1CCCCCN1Cc1nnc(SCc2nc3ccccc3s2)n1-c1ccccn1,-2,9,5.7*,1.9*,2,2
COc1ccc2nc(C)cc(SCC(NC(C)=O)C(=O)OC(C)C)c2c1 (stereo not given),-3,0,-1,-1,4.6*,0
C=CCN=C1NC(c2ccc(C(F)(F)F)cc2)C(C(=O)OC)=C(C)N1C (stereo not given),-2,2,-1,-1,nt,-1
Cc1nc(NC(=O)c2ccc(Br)o2)ccc1Br,1,5,4,0,0,4.0*
CCO[C@@H](Cc1ccc(OCCc2ccc(OS(C)(=O)=O)cc2)cc1)C(=O)O,-4,nt,nt,nt,nt,nt
COc1cccc(N2CCN(c3ccc(N4C(=O)CCC4=O)cc3[N+](=O)[O-])CC2)c1,4,2,-1,-1,6.6*,-1
Cc1ccc(S(=O)(=O)Nc2nc3ccccc3nc2NCc2ccco2)cc1,-3,6,6,1.4*,1,3
Cc1ccc2nc3c(c(N)c2c1)CCN3c1ccccc1,1,0,0,-2,-2,-1
SMILES,Rev-erbA mod,hgDAF12 agonist,hcDAF-12 act,ssDAF-12 act,DAX1 inh-1,DAX1 inh-2
COc1cccc(C(=O)CSc2nccn2C)c1,-4,3,1,0,4,0
Cc1[nH]n2c(=O)c3c(nc2c1-c1ccc(F)cc1)CCCC3,-2,4,1,-1,nt,0
COc1ccc2cc3c(N)nn(C(=O)c4ccccc4Cl)c3nc2c1,1,5,-5,-3,0,-2
O=C(Nc1cccc(-c2cn3c(n2)SCC3)c1)c1ccc2ccccc2n1,1,12*,4,0,-1,3
N/C(=N\N=C\c1ccc([N+](=O)[O-])cc1)c1nonc1N,1,11*,2,-1,0,1
Cc1c(N=Cc2ccc(O)c(Br)c2)cccc1[N+](=O)[O-],-3,2,6.1*,1.1*,0,0
Nc1[nH]c(C(=O)c2ccccc2)c(-c2ccc(O)cc2)c1C(=O)NCCc1c[nH]c2ccccc12,4,-3,-1,-2,nt,nt
COc1cc(C(C)=O)ccc1OCc1cc(C(=O)N(C)CCC2CCCCO2)no1 (stereo not given),-4,10,4,1.1*,2,1
CCCCc1nc2cc(C(=O)NCc3cc(C)n(C)n3)ccc2o1,5,4,6.2*,-1,1,0
O=C(NCc1ccccc1)[C@@H]1CCCN1C(=O)[C@H]1CCCN1C(=O)c1ccccc1F,-1,-1,-1,-1,nt,1
COc1ccc(-n2ccnc2CN2CCN(C3CCCC3)C(CCO)C2)cc1 (stereo not given),-4,3,-1,-2,4.7*,0
Fc1ccc(-c2nc3c4ccccc4ccn3c2CC2CCCCC2)cc1,-4,4,6.4*,1.6*,nt,2
COc1ccc(CC2(CO)CCN(Cc3cnn(C)c3C)CC2)cc1,-6,1,-1,-2,4.9*,-1
CC1CCc2nc(NC(=O)C3CCCO3)sc2C1 (stereo not given),-2,12*,6.5*,1,1,3.7*
O=C(c1ccc(F)cc1F)N(Cc1ccccn1)CC1CCCO1 (stereo not given),-3,2,-2,-1,nt,0
CCCCCCCCN1C(=O)[C@@H](CC(=O)NCCCOCCCC)C[C@@]2(C(=O)OC)C1=C[C@H](C(C)C)O[C@@H]2C1CC1,5,-1,0,-1,nt,0
Cc1cnc(C(=O)OC(C(=O)c2c[nH]c3ccccc23)c2ccccc2)cn1 (stereo not given),-8,0,1,0.9*,0,2
CC(C)OC(=O)C1=CNCC(C)(C)c2c1[nH]c1cc(F)ccc21,6,2,3,0,nt,nt
Cc1sc(N/N=C/c2ccco2)nc1-c1ccccc1,0,5,3,1.4*,-1,0
CCOc1ccccc1NC(=O)c1ccc2nc[nH]c2c1,-8,0,-2,-2,4.4*,0
CN(CCOC(=O)c1cc2ccccc2o1)C1CN(Cc2cn(Cc3ccc([N+](=O)[O-])cc3)nn2)S(=O)(=O)C1 (stereo not given),5,3,1,-1,nt,0
CCOc1ccccc1NC(=O)C1CCC(CNc2c(N3CCCCC3)c(=O)c2=O)CC1 (stereo not given),0,-1,-1,-1,0,0
